Assay outcomes (PubChem)
Shown are actives, neighbours in structure and some others; about 21% of the full set was active somewhere.
D3 antag – qHTS of D3 Dopamine Receptor Antagonist: qHTS; D3R cells, DiscoveRx beta-arrestin luminescence, antagonist mode; hits give low values; actives 2.5% (n = 360,000); max response, negative = inhibition, %; in the data active means max response below about -50%; inconclusive means no clear call, values can overlap the other calls
Target sequence (P35462 whole entry, looked up): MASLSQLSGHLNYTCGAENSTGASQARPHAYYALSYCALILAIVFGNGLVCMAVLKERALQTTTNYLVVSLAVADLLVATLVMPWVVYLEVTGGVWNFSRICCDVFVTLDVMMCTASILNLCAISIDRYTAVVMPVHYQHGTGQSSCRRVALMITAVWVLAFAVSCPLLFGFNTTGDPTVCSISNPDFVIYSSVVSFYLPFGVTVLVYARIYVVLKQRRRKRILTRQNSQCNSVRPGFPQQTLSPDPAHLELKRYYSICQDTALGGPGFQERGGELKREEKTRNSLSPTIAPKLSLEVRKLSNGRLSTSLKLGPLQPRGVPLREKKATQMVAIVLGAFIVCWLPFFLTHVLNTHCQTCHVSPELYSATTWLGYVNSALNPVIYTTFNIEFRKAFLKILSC
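Cells plated overnight at 1500 cells/well, then exposed to library compounds with dopamine controls for 90 minutes at 37 degrees C. DiscoveRx reagent added for 30–60 minutes at room temperature; luminescence read, quantitative HTS format.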
TDP1 cell CPT – qHTS for Inhibitors of human tyrosyl-DNA phosphodiesterase 1 (TDP1): qHTS in cells in presence of CPT; AID 686979, 2013; Potency, µM (highest dose often 46.2 µM), most hits filed as inhibitors; actives 12% (n = 420,000); chicken DT40 Tdp1-/-;hTDP1 cells + 20 nM CPT, ATP luminescence, 48 h; further: nearly all actives have a fitted effect of over 55% in size
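Cell growth measured by CellTiter-Glo luminescence after a minimum 48 h, 37 C compound exposure with 20 nM CPT in Tdp1-knockout DT40 cells stably expressing hTDP1, seeded 400/well; qHTS titration format.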
DRD3 agonist – qHTS of D3 Dopamine Receptor Agonist: qHTS | D3R DiscoveRx beta-arrestin cells, luminescence, 90 min | max activation, % | D(3) dopamine receptor (Homo sapiens), P35462 | AID 652048, 2013 | actives 0.58% (n = 410,000); in the data active means max activation above about 30%
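Agonist-mode cell screen: cells plated at 1500/well and incubated overnight at 37 °C, then exposed to library compounds for 90 min at 37 °C. Detection reagent was added for 30–60 min at room temperature, and luminescence was read.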
TDP1 cell noCPT – qHTS for Inhibitors of human tyrosyl-DNA phosphodiesterase 1 (TDP1): qHTS in cells in absence of CPT; DT40 Tdp1-/- hTDP1 cells, no CPT, ATP luminescence, 48 h; Potency, µM (highest dose often 46.2 µM), usual class: inhibitors; actives 15% (n = 420,000); AID 686978, 2013; further: nearly all actives have a fitted effect of over 55% in size
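A cellular qHTS used chicken DT40 cells lacking endogenous Tdp1 but carrying stably transfected human TDP1. Compounds were applied without camptothecin, and cell growth kinetics were judged by ATP-dependent luminescence after ≥48 hr.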
ClpP mod – qHTS Assay for Activators of ClpP; Potency, µM (series often up to 57.5 µM); purified B. subtilis ClpP, FRET peptide cleavage, 20 min; actives 1.9% (n = 340,000); AID 651965, 2013; active means well fitted falling curve with a large enough effect; inconclusive means small, poorly fitted or top-dose-only effect; inactive means no such curve, though single readings can be large or run the other way; further: the source files actives as falling curves though it sought activators and does not explain the sign; nearly all actives have a fitted effect of over 65% in size
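Buffer: 100 mM Tris/HCl pH8, 100 mM KCl, 0.05% low protease BSA, 2.5% glycerol, 0.01% Tween-20. ClpP 10 microg/mL final; 20 min RT; delta FRET normalized to ADEP and DMSO controls.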
IL1B secr inh – qHTS for Inhibitors of Inflammasome Signaling: IL-1-beta AlphaLISA Primary Screen; activity change, % at 57.5 µM; actives 4.7% (n = 360,000); THP-1 LPS/ATP IL-1B secretion, AlphaLISA, 16 h; hits give low values; in the data active means activity change below about -50%; inconclusive means mostly about -30% to -49%
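THP-1 cells pretreated 1 hr with compounds (up to 57.5 uM final), then stimulated with LPS (250 ng/mL final) plus ATP (1.25 mM final); secreted IL-1B measured by AlphaLISA after 16 hr, decreased signal indicating inhibition.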
Each line names hits and unclear results; the compound was inactive in the other large screens; ! = not active in a repeat. Unless noted, the call rests on the fitted dose curve; in most records, active means well fitted inhibition curve with a large enough effect; inconclusive means small, poorly fitted or top-dose-only effect; inactive means flat fitted curve, though single readings scatter.

COC(=O)c1cc2c(cc1NC(=O)c1cnn(-c3ccc(C)cc3)c1-n1cccc1)OCO2	none (no result: D3 antag, IL1B secr inh)
CCOC(=O)c1c(NC(=O)COC(=O)c2nc(Cl)ccc2Cl)sc(C(=O)NC)c1C	none (no result: ClpP mod)
Cc1c(CCOC(=O)c2ccccc2)sc[n+]1Cc1ccccc1	D3 antag inconclusive, TDP1 cell CPT 16µM, TDP1 cell noCPT 23µM
Cc1cc(Br)cn2c(Cc3cccc(Cl)c3)c(-c3ccco3)nc12	D3 antag -63, TDP1 cell CPT inconclusive, TDP1 cell noCPT 21µM
COc1ccc(-n2c(=O)c3ccc(C(=O)NCc4ccc(C)cc4)cc3n(CC(=O)Nc3ccc(C)cc3)c2=O)cc1	TDP1 cell CPT inconclusive, TDP1 cell noCPT 21µM, ClpP mod inconclusive (no result: D3 antag, IL1B secr inh)
COC(=O)c1cccc(N(CC(=O)NC2CCCC2)C(=O)CCC(=O)Nc2cc(C)on2)c1	none (no result: ClpP mod)
COc1cc(-c2cnc3c(NC(C)=O)cc(-c4ccc(N5CCN(C)CC5)cc4)cn23)cc(OC)c1OC	TDP1 cell CPT 4.61µM, TDP1 cell noCPT 4.61µM, IL1B secr inh -87.1
O=C(Cn1c(=O)c2sccc2n(Cc2ccc([N+](=O)[O-])cc2)c1=O)NCCc1ccccc1	TDP1 cell CPT inconclusive, TDP1 cell noCPT 13µM
O=C(O)c1ccc2c(c1)C(=O)N(Cc1ccccc1)C2=O	D3 antag -51
COc1ccc(CNC(=O)[C@H](C)NC(=O)C2CCN(C(=O)[C@@H](N)CCSC)CC2)cc1	none
C/C(=N\NC(=O)c1ccccn1)c1ccc(Cl)cc1	none (no result: ClpP mod, IL1B secr inh)
C/C(=N\Nc1nc2ccccc2nc1C)c1ccccc1O	TDP1 cell CPT 0.13µM, TDP1 cell noCPT 0.092µM (no result: ClpP mod)
Cc1cccc(CN2C(=O)c3ccccc3Sc3ccc(C(=O)N4CCCC4)cc32)c1	TDP1 cell CPT inconclusive, TDP1 cell noCPT inconclusive (no result: D3 antag, IL1B secr inh)
CCOc1ccccc1N(C(=O)c1snc(C(N)=O)c1N)C(C(=O)NCCC(C)C)c1ccco1 (configuration not stated)	TDP1 cell CPT inconclusive, TDP1 cell noCPT 21µM
C=C(C1=CCN(S(=O)(=O)C(C)(C)C)[C@H]1CCO)c1ccccc1	TDP1 cell CPT inconclusive, TDP1 cell noCPT 16µM
COC(=O)c1cc(=O)n(-c2ccc(F)cc2)c(=Nc2ccc(F)cc2)s1	D3 antag inconclusive, TDP1 cell CPT 6.51µM, TDP1 cell noCPT 6.51µM, IL1B secr inh -105.0
CC(C)c1ccc(S(=O)(=O)N2CCN(C(=O)c3cc(-c4ccccc4)n[nH]3)CC2)cc1	TDP1 cell CPT inconclusive
OC(c1ccc(Cl)cc1)c1ncc(-c2ccc(Oc3ccccc3)cc2)[nH]1 (configuration not stated)	TDP1 cell CPT 21µM, TDP1 cell noCPT 21µM, IL1B secr inh inconclusive
C(=C\c1ccccc1)/CN1CCN(C(CCc2ccccc2)c2nnnn2-c2ccc3c(c2)OCCO3)CC1 (configuration not stated)	D3 antag -110, TDP1 cell CPT 10µM, TDP1 cell noCPT 21µM
COc1c(Cl)cnn(-c2ccccc2)c1=O	IL1B secr inh -75.0
Cc1cc(C)c(O)c(-c2cc(C(=O)NCCc3ccc(S(N)(=O)=O)cc3)[nH]n2)c1	TDP1 cell noCPT 9.2µM, IL1B secr inh -51 (no result: ClpP mod)
CC1=CC2C(CC1=O)C(C)=CCC2C(C)C (configuration not stated)	none (no result: D3 antag, DRD3 agonist, ClpP mod, IL1B secr inh)
CN(CC(=O)Nc1cccc(C#N)c1)Cc1ccc(Cl)cc1	D3 antag -74, TDP1 cell noCPT inconclusive (no result: ClpP mod)
O=C(Nc1nc(OCCN2CCCC2=O)cnc1/C=C\c1ccccc1)c1cc2ccccc2s1	TDP1 cell CPT 29µM, TDP1 cell noCPT inconclusive
CCCc1cc(=O)[nH]c(Nc2ccc(O)cc2)n1	TDP1 cell noCPT inconclusive
Oc1ccc2c(c1)C1CCCC1(N1CCOCC1)O2 (configuration not stated)	TDP1 cell CPT 23µM, TDP1 cell noCPT inconclusive
